Screening data deposited in PubChem by several laboratories.
LGR2 antag: inhibitors of bursicon-induced Drosophila LGR2 receptor cAMP signaling; AID 720647; HEK293 LGR2, CRE-luciferase, bursicon-stimulated, 4 h; inhibition, % at 9.99 µM; actives 0.35% (n = 380,000);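 active = drop in luminescence signal, shown as inhibition above about 50% in the replicate tests, limit read from the data, passing the limit was not always enough; inconclusive = probably only some replicates passing the limit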;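 note: agonist challenge used bursicon conditioned medium at about half maximal strength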
KKLEB tox: CF airway cell cytotoxicity counter-screen; KKLEB CF airway cells viability, ATPlite luminescence, overnight; stronger effect = lower value; cells stimulated with P. aeruginosa culture filtrate; activity change (cytotoxicity), % at 5 µM; actives 0.36% (n = 360,000);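 active = corrected activity change at or below -50% at 5 µM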
Shn3 inh set2: Schnurri-3 reporter inhibition in Clone20 osteoblasts; Clone20 osteoblast Shn3 3'UTR firefly luciferase, 24 h; AID 588674; inhibition, % at 12.5 µM; actives 0.52% (n = 360,000);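 active = mean inhibition of at least 75% with every replicate also reaching 75%; inconclusive = mean inhibition at least 75% but some replicate below; inactive = mean inhibition below 75%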;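 note: 0% = median of neutral control wells and 100% = pilot-screen positive control compound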
CF NFkB block: blocks PAF-induced NF-kB reporter in cystic fibrosis cells; KKLEB NF-kB-GFP reporter, GFP fluorescence overnight; inhibition, % at 5 µM; actives 0.86% (n = 360,000); AID 588850;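 active = at least 50% inhibition at 5 µM, scaled per plate between neutral and stimulator controls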;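 note: PAF is a Pseudomonas aeruginosa culture filtrate used as stimulus; plate controls were PAF-stimulated DMSO wells for no effect and unstimulated DMSO wells for full effect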
PAX8 inh HTS: lowers PAX8-driven luciferase in RMG-I cells; RMG-I TPO-luciferase reporter, SteadyGlo, 24 h; actives 1.2% (n = 360,000); inhibition, % at 12.6 µM; AID 652154;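 active = mean replicate inhibition at least 60% with every replicate also reaching 60%; inconclusive = only one of the two criteria is met; inactive = mean below 60% and not all replicates reaching 60%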;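 note: luciferase light reporting Pax8 driven TPO promoter activity; plate controls were median of neutral control wells for no effect and mitoxantrone controls for full effect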
EWS-Fli block: blocks EWS/Fli oncoprotein-driven transcription. actives 0.67% (n = 350,000). A673 NR0B1-luciferase reporter, viability-normalised. inhibition, % at 12.6 µM;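 active = mean inhibition of at least 50% after viability correction, with every replicate also passing that limit; inconclusive = mean reaches 50% but only one of two replicates passes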;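 note: firefly luciferase signal divided by Alamar Blue viability fluorescence both relative to DMSO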
An asterisk follows results filed as active; ? = inconclusive; . = no result shown; ! = a repeat was not active. An excerpt weighted towards active compounds, which were near 2% of everything screened.

SMILES | LGR2 antag | KKLEB tox | Shn3 inh set2 | CF NFkB block | PAX8 inh HTS | EWS-Fli block
CC(=O)N1c2ccc(S(=O)(=O)N3CCC(C(=O)Nc4cccc(C(F)(F)F)c4)CC3)cc2CC1C (stereo unspecified) | -1 | -11 | 93* | 1 | 28 | 26
Cc1ccccc1NNC(=O)C(=O)NNc1ccccc1C | -8 | 16 | 18 | -23 | 14 | 18
C[C@H]1CCCCO[C@H](CN(C)S(=O)(=O)c2ccccc2)[C@@H](C)CN([C@@H](C)CO)C(=O)c2cc(NC(=O)Nc3ccc(C(F)(F)F)cc3)ccc2O1 | 6 | . | . | . | 68* | 3
CC(C)c1ccc(NC(=O)Nc2nc(C(N)c3ccccc3)cs2)cc1 (stereo unspecified) | 94* | -43 | 93* | 12 | -8 | 1
C[C@H](CO)N1C[C@H](C)[C@@H](CN(C)Cc2ccc3c(c2)OCO3)Oc2ccc(NC(=O)Cn3cnnn3)cc2CC1=O | 10 | . | . | . | -6 | -4
COc1ccc(S(=O)(=O)Nc2ccc3c(c2)CC(=O)N([C@@H](C)CO)C[C@H](C)[C@H](CN(C)S(=O)(=O)c2ccc(C)cc2)O3)cc1 | 1 | . | . | . | 72* | -16
O=C(N[C@H]1CC[C@H](CCn2cc(-c3ccccn3)nn2)O[C@@H]1CO)c1ccncc1 | 5 | . | . | . | -3 | -3
C=CCC[C@@H](Cc1ccc(F)cc1)C(=O)OC[C@@H](Cc1c[nH]c2ccccc12)NC(=O)[C@H](CC=C)CC(=O)N(CCO)Cc1ccccc1 | 43 | -2 | 50 | 27 | 101* | 4
NNC(=O)c1ccncc1 | 17 | -85* | 7 | -14 | -9 | -7
CC(=O)CC(=O)N1C(=O)N(C)[C@@]2(C)Oc3ccccc3[C@@H]1[C@H]2COC(=O)c1ccc([N+](=O)[O-])cc1 | . | . | . | . | 12 | -1
CCNC(=O)Nc1ccc2c(c1)C(=O)N(C)[C@H]1CC[C@H](CC(=O)N[C@H](C)c3ccccc3)O[C@H]1CO2 | -14 | . | . | . | -27 | -12
C[C@H](CO)N1C[C@H](C)[C@H](CN(C)CC2CCCCC2)OCCCC[C@H](C)Oc2ccc(NS(=O)(=O)c3ccc(Cl)cc3)cc2C1=O | 13 | . | . | . | 29 | 65*
CCOc1ccc(/C=N/NS(=O)(=O)c2ccc(C)cc2)cc1OC | -22 | 6 | 7 | 5 | -7 | 1
CS(=O)(=O)c1ccc(S(=O)CC(=O)OCc2ccccc2)c([N+](=O)[O-])c1 (stereo unspecified) | . | -45 | 97* | 89* | 107* | 64*
Cn1c2ccccc2c(=O)c2cc(C#CC3(O)CCCCC3)ccc21 | 82* | -72* | 31 | -133 | 33 | 68*
CCCCc1nnc(NC(=O)CN(C)S(=O)(=O)c2ccc(C)cc2)s1 | 16 | 2 | 4 | -6 | 8 | .
CC[C@]12c3[nH]c4cc(CCC(=O)N(C)C)ccc4c3CCN1C(=O)[C@@H](CC(=O)NC/C=C(\C)CCC=C(C)C)C[C@@H]2C(=O)N1CCN(C(=O)c2ccco2)CC1 | . | 8 | 87* | -138 | . | .
CO[C@@H]1CN(C)C(=O)c2cc(NC(=O)c3ccc(Oc4ccccc4)cc3)ccc2OC[C@H](C)NC[C@H]1C | -1 | . | . | . | 8 | 69*
On1ccccc1=S | 21 | 1 | 83 | -9 | 100* | 52*
O=c1[nH]c(/C(Cl)=C/c2cc(Cl)ccc2O)nc2cc(Cl)ccc12 | . | -53* | -56 | 17 | -1 | 16
C[C@@H]1CCCCO[C@H](CN(C)Cc2ccc(Cl)c(Cl)c2)[C@@H](C)CN([C@@H](C)CO)C(=O)c2cc(NS(=O)(=O)c3ccc(Cl)cc3)ccc2O1 | 20 | . | . | . | 80* | 1
Cc1cccc(N(C)S(=O)(=O)c2ccc(-c3cc(C)no3)s2)c1 | -10 | -9 | -12 | 31 | 38 | 54*
CN1[C@@H]2c3ccc(-c4cccnc4)c(=O)n3C[C@@H]2[C@@H](CO)[C@@H]1C(=O)NC1Cc2ccccc2C1 | 7 | . | . | . | -30 | 3
O=C(Nc1cccc(F)c1)N1CCCCN2[C@@H](CO)[C@@H](c3ccc(-c4ccncc4)cc3)[C@@H]2C1 | 4 | . | . | . | 110* | 4
Cc1cc(C)c2oc(-c3cccc(N)c3)nc2c1 | . | -6 | -132 | -5 | -118 | -78
SMILES | LGR2 antag | KKLEB tox | Shn3 inh set2 | CF NFkB block | PAX8 inh HTS | EWS-Fli block
CC1CCN(S(=O)(=O)c2ccc(NC(=O)c3ccncc3)cc2)CC1 | 5 | -17 | 51 | 8 | 17 | 32
CCOc1cc(/C=C2\CN(CC)C/C(=C\c3ccc(O)c(OCC)c3)C2=O)ccc1O | 69* | -40 | 97* | 87* | 13 | 61*
COc1cccc(-c2ccccc2[C@H]2[C@@H](CO)N(C(=O)Cc3ccccc3)[C@H]2C#N)c1 | 12 | . | . | . | 4 | -8
CCOC(=O)c1cccc(NC(=O)Nc2ccc(OCC)cc2)c1 | 1 | 1 | 3 | -14 | -55 | 84*
Cc1onc(-c2c(F)cccc2Cl)c1C(=O)Nc1ccc(S(=O)(=O)N2CCOCC2)cc1 | 15 | -6 | -16 | -7 | 13 | -11
Cc1ccc(S(=O)(=O)Nc2ccc3c(c2)C(=O)N([C@H](C)CO)C[C@@H](C)[C@@H](CN(C)Cc2ccc(C(F)(F)F)cc2)OCCCC[C@H](C)O3)cc1 | 9 | . | . | . | 96* | 18
COc1cc(C(=O)N/N=C(\C)c2ccccn2)cc(OC)c1OC | 2 | 15 | -3 | -1 | -2 | .
CC(C)C[C@H]1CN=C(N(C)C)N1CC(C)C | 14 | 21 | 19 | -12 | -7 | -6
C=C1CC(c2ccc(-c3ccccc3)cc2)OC1=O (stereo unspecified) | . | . | . | . | 55 | 49
COc1ccc(C(=O)CC(Sc2ccccc2N)c2ccc(OC)cc2)cc1 (stereo unspecified) | 68* | -20 | -11 | 13 | -37 | 38
O=C(NCc1ccccc1)C1=C[C@H](C2CCCCC2)C[C@H](OCc2ccc(CO)cc2)O1 | 8 | -53* | 12 | 56* | -2 | 45
C[C@H]1CN([C@@H](C)CO)C(=O)Cc2cc(NC(=O)Nc3ccc(C(F)(F)F)cc3)ccc2O[C@H]1CN(C)S(=O)(=O)c1cn(C)cn1 | 1 | . | . | . | 38 | 54*
NC(=S)NN=Cc1nccc2ccccc12 | 18 | -74* | 79 | 87* | 55 | 11
CC(=O)N(C)C[C@H]1Oc2cc(C#Cc3cccnc3)ccc2S(=O)(=O)N([C@H](C)CO)C[C@@H]1C | 4 | . | . | . | . | -5
C[C@H]1CN([C@@H](C)CO)C(=O)c2cc(C3=CCCC3)cnc2O[C@H]1CN(C)C(=O)Cc1ccncc1 | -4 | . | . | . | -12 | -12
Cc1ccc(S(=O)(=O)NCC[C@H]2CC[C@H](NC(=O)c3cnccn3)[C@H](CO)O2)cc1 | -8 | . | . | . | -2 | 4
CO[C@H](C(=O)N(C)C[C@H]1OCc2ccccc2-c2c(n(C)c3ccccc23)C(=O)N([C@@H](C)CO)C[C@@H]1C)c1ccccc1 | 3 | . | . | . | -25 | 8
